# Test results taken from PubChem BioAssay (NCI).
# About 83,000 compounds went through this panel and 20% of them were active in at least one assay; those are over-represented in the sample as a whole.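 Testing used 96-well plates and a 48-hour single-concentration exposure. Example: -40 means 40% of the starting cells died.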 Values without a mark were called inactive. Activity calls are given as the source filed them. Rule for the calls: active = growth percent below 10; inactive = the rest.
# How the values were obtained:
# Experiment in all cases: NCI-60 one-dose screen, 48 h (100 = growth as untreated, 0 = no growth, -100 = all killed)
# Conditions in all cases: 10 µM unless noted
# [1] = test system: SR leukemia
# [2] = test system: RPMI-8226 leukemia
# [3] = test system: OVCAR-8 ovarian
# [4] = test system: OVCAR-5 ovarian
# [5] = test system: SK-OV-3 ovarian
# [6] = test system: IGROV1 ovarian
# [7] = test system: OVCAR-3 ovarian
# [8] = test system: HS 578T breast
# [9] = test system: NCI/ADR-RES ovarian
# [10] = test system: T-47D breast
# [11] = test system: BT-549 breast
# [12] = test system: MDA-MB-435 melanoma
# [13] = test system: SW-620 colon
# [14] = test system: MCF7 breast
# [15] = test system: HCT-116 colon
# [16] = test system: HCC-2998 colon
# [17] = test system: KM12 colon
# [18] = test system: OVCAR-4 ovarian
Compound,growth [1],growth [2],growth [3],growth [4],growth [5],growth [6],growth [7],growth [8],growth [9],growth [10] [%],growth [11],growth [12],growth [13],growth [14],growth [15],growth [16],growth [17],growth [18] [%]
COc1cc(/C=C/C(=O)c2ccc(Nc3ncnc4ccccc34)cc2)cc(OC)c1,0.253% (active),2.26% (active),57.5%,101%,128%,60.2%,36.4%,82.4%,73.6%,117,26.9%,-39.2% (active),-66.1% (active),0.628% (active),-87.3% (active),-37.6% (active),-49.8% (active),–
C[C@@H]1CN(Cc2ccc(/C=C/c3n[nH]c4ccc5nc(-c6cn[nH]c6C(F)(F)F)c6c(c5c34)CCCC6)cc2)C[C@H](C)O1,7.98% (active),34.3%,33.4%,19.7%,22.5%,1.46% (active),38.2%,3.34% (active),28.7%,49.8,39.6%,46.7%,-16.6% (active),12.4%,4.51% (active),27.6%,19.8%,–
CCCCCCc1nc2nc(Cl)c(Cl)nc2[nH]1,62.9%,28.2%,71.9%,97.4%,92%,57.7%,40.2%,76.4%,66.7%,22.7,66.5%,61.9%,87.6%,64.4%,57.1%,61.3%,47.6%,–
COc1ccc(/C=C/C(=O)c2ccc(OC)c(OC)c2)cc1O,18.6%,65.2%,28.5%,97.5%,104%,74.5%,18.8%,92.6%,5.7% (active),75.7,85.2%,75%,17.1%,51.6%,20.3%,102%,70.6%,–
CC(=O)N1c2ccccc2NC2=C(C(=O)N(C)C2(C)C)C1C (stereo not drawn),16.7%,12.6%,65.8%,62.5%,55.4%,39.6%,18.1%,20.4%,102%,28.7,69.5%,-67.8% (active),24.2%,16.4%,24.9%,60.8%,19.8%,–
COc1ccc(-c2nc(N/N=C/c3cccc(O)c3)nc(N3CCOCC3)c2C#N)cc1,-20.3% (active),32.1%,68.8%,117%,104%,71.2%,75.8%,69.3%,74.8%,72,84.6%,97.7%,58.9%,61.7%,59.1%,108%,72.2%,–
NC(=S)N/N=C(\c1ccc(Cl)cc1)C1CC1,–,67.3%,70.9%,95.5%,92.8%,45.7%,58.2%,99.6%,67.3%,30.6,114%,93.8%,72%,18.5%,3.65% (active),102%,100%,68.2
c1ccc(-c2nnc(Nc3ccc4c(c3)OCCO4)o2)c(NCc2ccncc2)c1,10.9%,–,20.2%,32.2%,-2.96% (active),28.5%,-36.9% (active),64.4%,4.75% (active),52.7,-15.1% (active),-34.6% (active),27.9%,20%,4.92% (active),-22.3% (active),-38.3% (active),35.5
COc1ccc(Cn2nc3c(c2-c2cc(OC)c(OC)c(OC)c2)-c2oncc2CC3)cc1,25.5%,–,107%,88%,94.7%,81.8%,98%,116%,65.9%,79.3,88.9%,0.861% (active),86%,69.9%,81.4%,77.5%,70.9%,–
[O-][n+]1ccccc1CCN(O)CCc1cccc[n+]1[O-],–,102%,101%,97.7%,101%,106%,106%,94.5%,99.8%,100,101%,105%,102%,102%,94.7%,109%,104%,107
CC(C)(C)OC(=O)N1CCN(c2ccc(N)cc2)C(=O)C1,81.2%,–,107%,112%,109%,112%,117%,105%,102%,106,116%,106%,109%,91.9%,99.9%,102%,108%,108
O=S(=O)(c1cccc(NC2=Nc3cccc4cccc2c34)c1)N1CCCC1,–,48.8%,83.7%,100%,84.1%,80%,84.3%,76.8%,66%,44.5,48%,29.3%,64.4%,51.4%,62.8%,79.5%,71.7%,46.9
O=C(O)C(/C=C/c1ccco1)=N\Nc1nc(-c2ccc(Cl)cc2)cs1,41.5%,–,36.6%,98.9%,70.9%,-10% (active),-4.27% (active),77.3%,12.5%,66.6,63.8%,45.7%,71.5%,71.9%,26.3%,49%,62.2%,43.1
COc1cc2nc(-c3ccc(C#N)cc3)[nH]c(=O)c2cc1OC,–,135%,102%,102%,112%,113%,109%,106%,98.7%,112,293%,103%,110%,100%,94.3%,83.1%,111%,113
COc1ccc(-c2c(-c3ccccc3)noc2N)cc1OC,76.6%,–,100%,117%,107%,113%,117%,148%,104%,99.6,105%,91%,118%,91.2%,100%,110%,94.7%,113
COC(=O)N[C@H]1CCc2cc(OC)c(OC)c(OC)c2-c2ccc(SC)c(=O)cc21,3.05% (active),–,9.33% (active),9.44% (active),24.6%,19.9%,-20.6% (active),2.61% (active),-22% (active),50.2,-4.09% (active),-29.5% (active),16.9%,14.7%,5.32% (active),6.51% (active),1.21% (active),39.8
Cn1c2c(Cl)c(Cl)ccc2c2cc(N)[nH]c(=O)c21,–,94.9%,73.7%,66.2%,92.2%,54.7%,86.2%,51.5%,74.6%,79.7,64.2%,107%,77.8%,72.4%,83.1%,85%,94.2%,87.2
